# Source: PubChem BioAssay (EPA / NIEHS)
# Activity calls are given as the source filed them. Rule for the calls, unless noted: active = hit-call score of the fitted dose curve at least 0.9, where 1 is the maximum; inactive = score below 0.9.
# Experiment: IUF_NPC2-5_cytotoxicity_120hr: Cytotoxicity Assessment at 120 hours in the Leibniz Research Institute for Environmental Medicine (IUF) Neural Progenitor Cell Migration and Differentiation Assay (NPC2-5) (AID 2284307; active = hit-call score of the fitted dose curve at least 0.9, where 1 is the maximum;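 for AC50: LDH released into supernatant as membrane damage marker via resorufin fluorescence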)
# Method in brief: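 Human fetal (GW 16-19) neural progenitor spheres (0.3 mm) plated on poly-D-lysine/laminin in N2 differentiation medium, exposed 120 h with half-medium renewal at day 3; 7 concentrations plus solvent control, DMSO ≤0.1%. LDH release in supernatant read by resorufin fluorescence.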
Compound,AC50,outcome
Cc1cc(C(F)(C(F)(F)F)C(F)(F)F)ccc1NC(=O)c1cccc(I)c1C(=O)NC(C)(C)CS(C)(=O)=O,1.5 µM (active),
O=S1OC[C@@H]2[C@H](CO1)[C@]1(Cl)C(Cl)=C(Cl)[C@@]2(Cl)C1(Cl)Cl (stereo partly specified),,inactive
CS(=O)(=O)c1ccc(C(=O)C2C(=O)CCCC2=O)c(Cl)c1COCC(F)(F)F,,inactive
CC(C)[C@@H](Nc1ccc(C(F)(F)F)cc1Cl)C(=O)OC(C#N)c1cccc(Oc2ccccc2)c1 (stereo partly specified),,inactive
CCOCn1c(-c2ccc(Cl)cc2)c(C#N)c(Br)c1C(F)(F)F,41.7 µM (active),
CNC(=O)CSP(=O)(OC)OC,,inactive
OC(Cc1ccccc1Cl)(Cn1[nH]cnc1=S)C1(Cl)CC1 (stereo unspecified),126 µM (active),
CC1(C)[C@H](C(=O)O[C@H](C#N)c2cccc(Oc3ccccc3)c2)[C@@H]1/C=C(\Cl)C(F)(F)F,,inactive

# Experiment: IUF_NPC2-5_cell_number_120hr: Cell Number Assessment at 120 hours in the Leibniz Research Institute for Environmental Medicine (IUF) Neural Progenitor Cell Migration and Differentiation Assay (NPC2-5) (AID 2284308);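 note: count of Hoechst-stained nuclei in migration zone around plated human neural progenitor spheres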
# Method in brief: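 Human fetal neural progenitor spheres (0.3 mm) plated on poly-D-lysine/laminin in N2 differentiation medium, exposed five days across 7 concentrations with half-medium refresh at day 3. Hoechst-positive nuclei counted in migration area at 120 h, relative to DMSO.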
Compound,outcome,AC50
Cc1cc(C(F)(C(F)(F)F)C(F)(F)F)ccc1NC(=O)c1cccc(I)c1C(=O)NC(C)(C)CS(C)(=O)=O,inactive,
Cc1ccccc1OP(=O)(Oc1ccccc1C)Oc1ccccc1C,inactive,
O=S1OC[C@@H]2[C@H](CO1)[C@]1(Cl)C(Cl)=C(Cl)[C@@]2(Cl)C1(Cl)Cl (stereo partly specified),inactive,
CS(=O)(=O)c1ccc(C(=O)C2C(=O)CCCC2=O)c(Cl)c1COCC(F)(F)F,inactive,
CC(C)[C@@H](Nc1ccc(C(F)(F)F)cc1Cl)C(=O)OC(C#N)c1cccc(Oc2ccccc2)c1 (stereo partly specified),inactive,
CCOCn1c(-c2ccc(Cl)cc2)c(C#N)c(Br)c1C(F)(F)F,,84.8 µM (active)
CNC(=O)CSP(=O)(OC)OC,inactive,
OC(Cc1ccccc1Cl)(Cn1[nH]cnc1=S)C1(Cl)CC1 (stereo unspecified),inactive,
CC1(C)[C@H](C(=O)O[C@H](C#N)c2cccc(Oc3ccccc3)c2)[C@@H]1/C=C(\Cl)C(F)(F)F,,0.586 µM (active)

# Experiment: IUF_NPC2-5_viability_120hr: Viability Assessment at 120 hours in the Leibniz Research Institute for Environmental Medicine (IUF) Neural Progenitor Cell Migration and Differentiation Assay (NPC2-5) (AID 2284312)
# Method in brief: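 Human fetal (GW 16-19) neural progenitor spheres of 0.3 mm were plated on poly-D-lysine/laminin in N2 differentiation medium and exposed from day 0 for 120 h, with half-medium refresh at day 3. Viability was read as alamar blue resazurin-to-resorufin fluorescence against DMSO.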
Compound,outcome,AC50
Cc1cc(C(F)(C(F)(F)F)C(F)(F)F)ccc1NC(=O)c1cccc(I)c1C(=O)NC(C)(C)CS(C)(=O)=O,inactive,
Cc1ccccc1OP(=O)(Oc1ccccc1C)Oc1ccccc1C,inactive,
O=S1OC[C@@H]2[C@H](CO1)[C@]1(Cl)C(Cl)=C(Cl)[C@@]2(Cl)C1(Cl)Cl (stereo partly specified),inactive,
CS(=O)(=O)c1ccc(C(=O)C2C(=O)CCCC2=O)c(Cl)c1COCC(F)(F)F,inactive,
CC(C)[C@@H](Nc1ccc(C(F)(F)F)cc1Cl)C(=O)OC(C#N)c1cccc(Oc2ccccc2)c1 (stereo partly specified),inactive,
CCOCn1c(-c2ccc(Cl)cc2)c(C#N)c(Br)c1C(F)(F)F,inactive,
CNC(=O)CSP(=O)(OC)OC,inactive,
OC(Cc1ccccc1Cl)(Cn1[nH]cnc1=S)C1(Cl)CC1 (stereo unspecified),,35.8 µM (active)
CC1(C)[C@H](C(=O)O[C@H](C#N)c2cccc(Oc3ccccc3)c2)[C@@H]1/C=C(\Cl)C(F)(F)F,inactive,
